Source: PubChem BioAssay (NCI)
Compounds without any hit were thinned out: in the full panel of roughly 83,000, 20% have a hit.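 Values shown are percent growth following 48 h exposure of cells in 96-well plates to a single concentration of compound; below 10 was considered active.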 The source made the active and inactive calls.

Tested on: SW-620 colon
Assay: NCI-60 one-dose screen, 48 h (100 = growth as untreated, 0 = no growth, -100 = all killed)
Settings: 10 µM

Row | SMILES | growth
1 | O=S(=O)(Nc1ncccn1)c1ccc(-n2c(-c3ccccc3)nc(-c3ccccc3)c2-c2ccccc2)cc1 | 91.9% (inactive)
2 | COc1ccc(-c2cc(-c3cc(C(=O)c4ccccc4)n4ccc(C)cc34)nc(N)c2C#N)cc1 | 78.9% (inactive)
3 | N#Cc1ccc(NC(=O)CSc2ccc(-c3ccc(Br)cc3)nn2)cc1 | 91.1% (inactive)
4 | CCCn1c(O)c(N=Nc2nc(-c3cc4ccccc4oc3=O)cs2)c2cc(Br)ccc21 | 106% (inactive)
5 | COc1cc2oc(-c3cccc(C(=O)Nc4ccc(Cl)cc4)c3)cc(=O)c2c(OCCNC(=O)CNC(=O)OC(C)(C)C)c1OC | 110% (inactive)
6 | COc1cc(NC(=O)CSc2nnc(-c3ccc4nc(-c5ccc(Cl)cc5)[nH]c4c3)o2)cc(OC)c1OC | 80.1% (inactive)
7 | O=C(NO)c1ccc(CNC(=O)[C@H]2Cc3c([nH]c4ccccc34)[C@H](c3ccc(Cl)cc3)N2)cc1 | -51.6% (active)
8 | N#Cc1c(NC(=O)c2ccc(C(F)(F)F)c(Cl)c2)sc2c1CCC(=O)C2 | -56.8% (active)
9 | O=C(Cc1ccc2c(c1)CN(C1CCC(=O)NC1=O)C2=O)NCc1cccc2ccccc12 (stereo unspecified) | 5.07% (active)
10 | CCOC(=O)CNC(=O)CN(Cc1ccccc1)C(=O)[C@@]1(C)CCC[C@]2(C)[C@H]3C[C@H]4C(C(C)C)=C[C@]3(CC[C@H]21)[C@@H]1C(=O)OC(=O)[C@@H]14 | 79.4% (inactive)
11 | O=C(NCCCCCCCCCC[P+](c1ccccc1)(c1ccccc1)c1ccccc1)c1ccc(-n2nc(-c3ccccc3O)nc2-c2ccccc2O)cc1 | -60.9% (active)
